Common to all, as to experiment: qHTS profiling for inhibitors of Plasmodium falciparum proliferation (AID 504749); further: nearly all actives have a fitted effect of over 60% in size
Settings in all cases: P. falciparum in erythrocytes, SYBR Green DNA, 72 h; series mostly up to 28.7 µM
(In qHTS, concentration-response curves come from the screen itself.)

One assay has as its system ATS95. In short, it runs like this: (§1)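 P. falciparum-infected erythrocytes (0.3% parasitemia, 2.5% hematocrit final) were exposed to compounds for 72 h at 37 C in 5% CO2, then lysed with SYBR Green buffer overnight at room temperature; parasite DNA fluorescence was normalized to artemisinin and DMSO controls.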
The subject of another assay is CP185. In short, it runs like this: as §1
Another assay relates to CP191. In short, it runs like this: as §1
The next assay deals with CP192. In short, it runs like this: as §1
Another assay relates to CP201. In short, it runs like this: as §1
Another assay relates to CP237. In short, it runs like this: as §1
In the next assay the test system is CP238. In short, it runs like this:
as §1

The subject of another assay is CP247. In short, it runs like this: as §1
In another assay the test system is CP262. Summed up:
as §1

In a further assay the test system is CP265. Summed up:
as §1

Another assay relates to CP268. In short, it runs like this:
as §1

The next assay deals with CP286. In short, it runs like this:
as §1

The subject of another assay is CP305. Summed up: as §1
A further assay relates to CP335. In short, it runs like this:
as §1

The next assay concerns DIV30. In short, it runs like this: as §1
For another assay, the system named is Dd2. Summed up:
as §1

In another assay the test system is ECU. In short, it runs like this:
as §1

A further assay has as its system HB3. In short, it runs like this: as §1
In a further assay the test system is P94_40. Summed up: as §1
The test system of another assay is TAB109. Summed up:
as §1

Records with an inconclusive call do not appear. Calls of active or inactive are those of the source. The call rests on the fitted dose curve; in most records, active means well fitted inhibition curve with a large enough effect; inconclusive means small, poorly fitted or top-dose-only effect; inactive means flat fitted curve, though single readings scatter.
Potency means the concentration at half of the fitted maximal effect.

On to `CC(C)[C@@]1(NC(=O)[C@H]2CC3c4cccc5[nH]cc(c45)C[C@H]3N(C)C2)O[C@@]2(O)C3CCCN3C(=O)[C@@H](Cc3ccccc3)N2C1=O` (stereo not given in full), for which the Potency is 3.16 µM (active) in the assay with ATS95; 10 µM (active) with CP185; 5.01 µM (active) with CP191; 7.57 µM (active) in the assay with CP192; 10.7 µM (active) in the assay on CP201; 1.26 µM (active) in the assay with CP237. Besides, the Potency in the assay on CP238 is 3.98 µM (active); in the assay with CP247, 8.91 µM (active); in the assay with CP262, 12 µM (active); in the assay with CP265, 4.47 µM (active); with CP268 it was 10.7 µM (active); in the assay with CP286 it was 3.98 µM (active). For the same compound, the Potency with CP305 is 6.75 µM (active); in the assay with CP335 it was 3.79 µM (active); in the assay on DIV30, 1.51 µM (active); with Dd2 it was 2.82 µM (active); in the assay on ECU it was 1.41 µM (active); in the assay with HB3 it was 2 µM (active). Also, the Potency in the assay with P94_40 is 2 µM (active); with TAB109, 4.47 µM (active).

Take `CCN1C[C@]2(COC)[C@H](O)C[C@H](OC)[C@]34C1C([C@H](OC)[C@H]23)[C@]1(OC(C)=O)C2[C@@H](OC(=O)c3ccccc3)C(O)(C[C@H]24)[C@@H](OC)[C@@H]1O`: the Potency result in the assay with ATS95, with CP185, in the assay on CP191, in the assay on CP192, with CP201 and with CP237 was “inactive” each time. For the same compound, the Potency entry with CP238, in the assay with CP247, with CP262, in the assay on CP265, in the assay with CP268 and in the assay with CP286 was “inactive” each time. Also, the Potency entry in the assay with CP305, in the assay on CP335, in the assay on DIV30, with Dd2, in the assay with ECU and in the assay on HB3 was “inactive” throughout. For the same compound, the Potency entry in the assay with P94_40 and in the assay on TAB109 was “inactive” each time.

As to `O=C(O)c1ccccc1-c1c2cc(Br)c(=O)cc-2oc2[c]([Hg])c(O)c(Br)cc12`, the Potency result in the assay with ATS95, in the assay on CP185, in the assay on CP191, in the assay on CP192, in the assay with CP201 and with CP237 was “inactive” each time. Besides, the Potency entry in the assay with CP238, with CP247, with CP262, with CP265, in the assay with CP268 and in the assay on CP286 was “inactive” each time. The Potency result with CP305, in the assay with CP335, in the assay on DIV30, in the assay on Dd2, in the assay with ECU and with HB3 was “inactive” in each case. The Potency result in the assay with P94_40 and in the assay on TAB109 was “inactive” each time.

The record behind these values is PubChem BioAssay (NCATS).
